# This is one part of a sample in which the strongest signals are shown more often than they occur.
# B1: CGL (Crenomytilus grayanus), H2FH31 (protein)
# chain: MTTFLIKHKASGKFLHPYGGSSNPANNTKLVLHSDIHERMYFQFDVVDERWGYIKHVASGKIVHPYGGQANPPNETNMVLHQDRHDRALFAMDFFNDNIMHKGGKYIHPKGGSPNPPNNTETVIHGDKHAAMEFIFVSPKNKDKRVLVYA
# Columns and labels:
# Assay in all cases: glycan array binding signal (z-score within array); higher = stronger binding
# Conditions in all cases: glycan notation: IUPAC condensed, linker removed
# [1] = molecular target: Fuc(a1-2)Gal(b1-3)GlcNAc(b1-2)Man(a1-3)[Fuc(a1-2)Gal(b1-3)GlcNAc(b1-2)Man(a1-6)]Man(b1-4)GlcNAc(b1-4)GlcNAc
# Method in brief: (§1)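 The Consortium for Functional Glycomics database supplied 3228 glycan arrays, of which those lacking an available protein sequence were dropped. The binding signal, a within-array Z-score, was averaged across arrays of the same protein sequence and across linkers. Negative scores can be read as non-binding.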
# [2] = molecular target: Fuc(a1-2)Gal(b1-3)GlcNAc(b1-3)[Gal(b1-4)GlcNAc(b1-6)]Gal(b1-4)Glc
# Method in brief: as §1
# [3] = molecular target: Fuc(a1-2)Gal(b1-3)[Fuc(a1-4)]GlcNAc
# Method in brief: as §1
# [4] = molecular target: Fuc(a1-2)Gal(b1-4)GlcNAc(b1-3)Gal(b1-4)GlcNAc(b1-2)Man(a1-3)[Fuc(a1-2)Gal(b1-4)GlcNAc(b1-3)Gal(b1-4)GlcNAc(b1-2)Man(a1-6)]Man(b1-4)GlcNAc(b1-4)GlcNAc
# Method in brief: as §1
# [5] = molecular target: Fuc(a1-2)Gal(b1-4)GlcNAc(b1-3)[Fuc(a1-2)Gal(b1-4)GlcNAc(b1-6)]GalNAc
# Method in brief: as §1
# [6] = molecular target: Fuc(a1-2)[Gal(a1-3)]Gal(b1-4)GlcNAc
# Method in brief: as §1
# [7] = molecular target: Fuc(a1-2)[Gal(a1-4)]Gal(b1-4)GlcNAc
# Method in brief: as §1
# [8] = molecular target: Fuc(a1-2)[GalNAc(a1-3)]Gal
# Method in brief: as §1
# [9] = molecular target: Fuc(a1-2)[GalNAc(a1-3)]Gal(b1-4)GlcNAc(b1-2)Man(a1-3)[Fuc(a1-2)[GalNAc(a1-3)]Gal(b1-4)GlcNAc(b1-2)Man(a1-6)]Man(b1-4)GlcNAc(b1-4)[Fuc(a1-6)]GlcNAc
# Method in brief: as §1
# [10] = molecular target: Fuc(a1-2)[GalNAc(a1-3)]Gal(b1-4)GlcNAc(b1-6)GalNAc
# Method in brief: as §1
# [11] = molecular target: Fuc(a1-2)[GalNAc(a1-3)]Gal(b1-4)[Fuc(a1-3)]GlcNAc(b1-3)GalNAc
# Method in brief: as §1
# [12] = molecular target: Fuc(a1-3)[Gal(b1-4)]GlcNAc6S
# Method in brief: as §1
# [13] = molecular target: Gal(a1-3)Gal(b1-4)GlcNAc(b1-2)Man
# Method in brief: as §1
# [14] = molecular target: Gal(a1-3)Gal(b1-4)GlcNAc(b1-2)Man(a1-3)[Gal(a1-3)Gal(b1-4)GlcNAc(b1-2)Man(a1-6)]Man(b1-4)GlcNAc(b1-4)GlcNAc
# Method in brief: as §1
# [15] = molecular target: Gal(a1-3)Gal(b1-4)GlcNAc(b1-3)GalNAc
# Method in brief: as §1
# [16] = molecular target: Gal(a1-3)[Gal(a1-4)]Gal(b1-4)GlcNAc
# Method in brief: as §1
# [17] = molecular target: Gal(a1-4)Gal(b1-3)GlcNAc(b1-2)Man(a1-3)[Gal(a1-4)Gal(b1-3)GlcNAc(b1-2)Man(a1-6)]Man(b1-4)GlcNAc(b1-4)GlcNAc
# Method in brief: as §1
# Gal(a1-4)Gal(b1-4)GlcNAc = molecular target: Gal(a1-4)Gal(b1-4)GlcNAc
# Method in brief: as §1
# [18] = molecular target: Gal(a1-4)Gal(b1-4)GlcNAc(b1-2)Man(a1-3)[Gal(a1-4)Gal(b1-4)GlcNAc(b1-2)Man(a1-6)]Man(b1-4)GlcNAc(b1-4)GlcNAc
# Method in brief: as §1
# [19] = molecular target: Gal(a1-4)Gal(b1-4)GlcNAc(b1-3)Gal(b1-4)Glc
# Method in brief: as §1
# Gal(b1-3)Gal(b1-4)GlcNAc = molecular target: Gal(b1-3)Gal(b1-4)GlcNAc
# Method in brief: as §1
# [20] = molecular target: Gal(b1-3)GalNAc(a1-3)[Fuc(a1-2)]Gal(b1-4)Glc
# Method in brief: as §1
# [21] = molecular target: Gal(b1-3)GalNAc(a1-3)[Fuc(a1-2)]Gal(b1-4)GlcNAc
# Method in brief: as §1
# [22] = molecular target: Gal(b1-3)GlcNAc(a1-3)Gal(b1-4)GlcNAc
# Method in brief: as §1
# [23] = molecular target: Gal(b1-3)GlcNAc(a1-6)Gal(b1-4)GlcNAc
# Method in brief: as §1
# [24] = molecular target: Gal(b1-3)GlcNAc(b1-2)[Gal(b1-3)GlcNAc(b1-6)]Man(a1-6)[Gal(b1-3)GlcNAc(b1-2)Man(a1-3)]Man(b1-4)GlcNAc(b1-4)GlcNAc
# Method in brief: as §1
# [25] = molecular target: Gal(b1-3)GlcNAc(b1-6)Gal(b1-4)GlcNAc
# Method in brief: as §1
# [26] = molecular target: Gal(b1-3)[Neu5Ac(a2-6)]GalNAc
# Method in brief: as §1
# Gal(b1-4)GlcNAc(b1-2)Man = molecular target: Gal(b1-4)GlcNAc(b1-2)Man
# Method in brief: as §1
# [27] = molecular target: Gal(b1-4)GlcNAc(b1-2)[Gal(b1-4)GlcNAc(b1-4)]Man(a1-3)[Gal(b1-4)GlcNAc(b1-2)[Gal(b1-4)GlcNAc(b1-6)]Man(a1-6)]Man(b1-4)GlcNAc(b1-4)GlcNAc
# Method in brief: as §1
# [28] = molecular target: Gal(b1-4)GlcNAc(b1-3)Gal(b1-4)GlcNAc(b1-3)Gal(b1-4)GlcNAc(b1-2)[Gal(b1-4)GlcNAc(b1-3)Gal(b1-4)GlcNAc(b1-3)Gal(b1-4)GlcNAc(b1-6)]Man(a1-6)[Gal(b1-4)GlcNAc(b1-3)Gal(b1-4)GlcNAc(b1-3)Gal(b1-4)GlcNAc(b1-2)Man(a1-3)]Man(b1-4)GlcNAc(b1-4)[Fuc(a1-6)]GlcNAc
# Method in brief: as §1
# [29] = molecular target: Gal(b1-4)GlcNAc(b1-3)Gal(b1-4)GlcNAc(b1-3)Gal(b1-4)GlcNAc(b1-3)Gal(b1-4)GlcNAc(b1-3)Gal(b1-4)GlcNAc(b1-2)Man(a1-3)[Gal(b1-4)GlcNAc(b1-3)Gal(b1-4)GlcNAc(b1-3)Gal(b1-4)GlcNAc(b1-3)Gal(b1-4)GlcNAc(b1-3)Gal(b1-4)GlcNAc(b1-2)Man(a1-6)]Man(b1-4)GlcNAc(b1-4)GlcNAc
# Method in brief: as §1
# [30] = molecular target: Gal(b1-4)GlcNAc(b1-3)Gal(b1-4)GlcNAc(b1-3)Gal(b1-4)GlcNAc(b1-3)Gal(b1-4)GlcNAc(b1-3)Gal(b1-4)GlcNAc(b1-2)[Gal(b1-4)GlcNAc(b1-3)Gal(b1-4)GlcNAc(b1-3)Gal(b1-4)GlcNAc(b1-3)Gal(b1-4)GlcNAc(b1-3)Gal(b1-4)GlcNAc(b1-6)]Man(a1-6)[Gal(b1-4)GlcNAc(b1-3)Gal(b1-4)GlcNAc(b1-3)Gal(b1-4)GlcNAc(b1-3)Gal(b1-4)GlcNAc(b1-3)Gal(b1-4)GlcNAc(b1-2)Man(a1-3)]Man(b1-4)GlcNAc(b1-4)[Fuc(a1-6)]GlcNAc
# Method in brief: as §1
# Gal6S(b1-4)Glc = molecular target: Gal6S(b1-4)Glc
# Method in brief: as §1
# [31] = molecular target: GalNAc(b1-3)Gal(a1-4)Gal(b1-4)GlcNAc(b1-3)Gal(b1-4)Glc
# Method in brief: as §1
# GalNAc6S(b1-4)GlcNAc = molecular target: GalNAc6S(b1-4)GlcNAc
# Method in brief: as §1
# [32] = molecular target: GlcA3S(b1-3)Gal(b1-4)GlcNAc(b1-3)Gal(b1-4)Glc
# Method in brief: as §1
# [33] = molecular target: GlcNAc(a1-6)Gal(b1-4)GlcNAc
# Method in brief: as §1
# [34] = molecular target: GlcNAc(b1-2)[GlcNAc(b1-4)]Man(a1-3)[GlcNAc(b1-4)][GlcNAc(b1-2)Man(a1-6)]Man(b1-4)GlcNAc(b1-4)GlcNAc
# Method in brief: as §1
# GlcNAc(b1-3)Fuc = molecular target: GlcNAc(b1-3)Fuc
# Method in brief: as §1
# [35] = molecular target: GlcNAc(b1-3)Gal(b1-4)GlcNAc(b1-3)Gal(b1-4)GlcNAc(b1-3)Gal(b1-4)GlcNAc(b1-3)Gal(b1-4)GlcNAc(b1-2)Man(a1-3)[GlcNAc(b1-3)Gal(b1-4)GlcNAc(b1-3)Gal(b1-4)GlcNAc(b1-3)Gal(b1-4)GlcNAc(b1-3)Gal(b1-4)GlcNAc(b1-2)Man(a1-6)]Man(b1-4)GlcNAc(b1-4)[Fuc(a1-6)]GlcNAc
# Method in brief: as §1
# [36] = molecular target: GlcNAc(b1-3)[GlcNAc(b1-4)][GlcNAc(b1-6)]GlcNAc
# Method in brief: as §1
# [37] = molecular target: Neu5Ac(a2-3)Gal(b1-3)GlcNAc(b1-2)Man(a1-3)[Neu5Ac(a2-3)Gal(b1-3)GlcNAc(b1-2)Man(a1-6)]Man(b1-4)GlcNAc(b1-4)GlcNAc
# Method in brief: as §1
# [38] = molecular target: Neu5Ac(a2-3)Gal(b1-3)GlcNAc(b1-3)GalNAc
# Method in brief: as §1
# [39] = molecular target: Neu5Ac(a2-3)Gal(b1-4)GlcNAc(b1-2)[Neu5Ac(a2-3)Gal(b1-4)GlcNAc(b1-4)]Man(a1-3)[GlcNAc(b1-4)][Neu5Ac(a2-3)Gal(b1-4)GlcNAc(b1-2)[Neu5Ac(a2-3)Gal(b1-4)GlcNAc(b1-6)]Man(a1-6)]Man(b1-4)GlcNAc(b1-4)GlcNAc
# Method in brief: as §1
# [40] = molecular target: Neu5Ac(a2-3)Gal(b1-4)GlcNAc(b1-3)[Neu5Ac(a2-3)Gal(b1-4)GlcNAc(b1-6)]GalNAc
# Method in brief: as §1
# [41] = molecular target: Neu5Ac(a2-3)Gal(b1-4)GlcNAc(b1-6)[Neu5Ac(a2-3)Gal(b1-3)]GalNAc
# Method in brief: as §1
# [42] = molecular target: Neu5Ac(a2-3)Gal(b1-4)GlcNAc6S
# Method in brief: as §1
# [43] = molecular target: Neu5Ac(a2-6)Gal(b1-4)GlcNAc(b1-2)Man(a1-6)[Man(a1-3)]Man(b1-4)GlcNAc(b1-4)GlcNAc
# Method in brief: as §1
# [44] = molecular target: Neu5Ac(a2-8)Neu5Ac(a2-3)[GalNAc(b1-4)]Gal(b1-4)Glc
# Method in brief: as §1
binder,measurement,setting,value
B1,glycan array binding signal (z-score),[1],-0.195
same,glycan array binding signal (z-score),[2],-0.054
same,glycan array binding signal (z-score),[3],-0.372
same,glycan array binding signal (z-score),[4],0.855
same,glycan array binding signal (z-score),[5],-0.067
same,glycan array binding signal (z-score),[6],-0.063
same,glycan array binding signal (z-score),[7],4.38
same,glycan array binding signal (z-score),[8],-0.106
same,glycan array binding signal (z-score),[9],-0.23
same,glycan array binding signal (z-score),[10],-0.096
same,glycan array binding signal (z-score),[11],-0.217
same,glycan array binding signal (z-score),[12],-0.324
same,glycan array binding signal (z-score),[13],1.69
same,glycan array binding signal (z-score),[14],5.84
same,glycan array binding signal (z-score),[15],3.54
same,glycan array binding signal (z-score),[16],3.32
same,glycan array binding signal (z-score),[17],4.07
same,glycan array binding signal (z-score),Gal(a1-4)Gal(b1-4)GlcNAc,3.63
same,glycan array binding signal (z-score),[18],8.66
same,glycan array binding signal (z-score),[19],4.55
same,glycan array binding signal (z-score),Gal(b1-3)Gal(b1-4)GlcNAc,-0.077
same,glycan array binding signal (z-score),[20],-0.352
same,glycan array binding signal (z-score),[21],-0.341
same,glycan array binding signal (z-score),[22],0.396
same,glycan array binding signal (z-score),[23],0.803
same,glycan array binding signal (z-score),[24],1.87
same,glycan array binding signal (z-score),[25],0.949
same,glycan array binding signal (z-score),[26],-0.398
same,glycan array binding signal (z-score),Gal(b1-4)GlcNAc(b1-2)Man,-0.334
same,glycan array binding signal (z-score),[27],1.1
same,glycan array binding signal (z-score),[28],3.3
same,glycan array binding signal (z-score),[29],3.18
same,glycan array binding signal (z-score),[30],3.77
same,glycan array binding signal (z-score),Gal6S(b1-4)Glc,-0.407
same,glycan array binding signal (z-score),[31],0.074
same,glycan array binding signal (z-score),GalNAc6S(b1-4)GlcNAc,-0.377
same,glycan array binding signal (z-score),[32],-0.414
same,glycan array binding signal (z-score),[33],-0.356
same,glycan array binding signal (z-score),[34],-0.324
same,glycan array binding signal (z-score),GlcNAc(b1-3)Fuc,-0.323
same,glycan array binding signal (z-score),[35],-0.279
same,glycan array binding signal (z-score),[36],-0.327
same,glycan array binding signal (z-score),[37],-0.382
same,glycan array binding signal (z-score),[38],-0.337
same,glycan array binding signal (z-score),[39],-0.348
same,glycan array binding signal (z-score),[40],-0.248
same,glycan array binding signal (z-score),[41],-0.386
same,glycan array binding signal (z-score),[42],-0.278
same,glycan array binding signal (z-score),[43],-0.418
same,glycan array binding signal (z-score),[44],-0.366

# From the supplement of paper PMC8728848
